Experimental data reported in PubChem BioAssay (NCI).
About 83,000 compounds went through this panel and 20% of them were active in at least one assay; those are over-represented in the sample as a whole.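 Growth was measured after 48 h exposure to one concentration of compound in 96-well plates. Values under 10 count as active.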 Values without a mark were called inactive. The source made the active and inactive calls.

System: MDA-MB-468 breast
Test: NCI-60 one-dose screen, 48 h (100 = growth as untreated, 0 = no growth, -100 = all killed)
Conditions: 10 µM unless noted

| SMILES | growth |
| --- | --- |
| COc1ccc(/C(=C\c2ccc3c(c2)OCO3)C(=O)Nc2nc3ccc(F)cc3s2)cc1OC | 115% |
| COc1ccc(-c2cc(=O)[nH]c3c(OC)c4ccccc4c(OC)c23)cc1 | -0.192% (active) |
| O=c1c2cc(F)ccc2sc2c(N3CCNCC3)nc3ccccc3c12 | -41.2% (active) |
| C=CCn1c(SCC(=O)Nc2ccc(C(=O)/C=C/c3ccc(Cl)cc3)cc2)nnc1-c1cc(-c2ccccc2)nc2ccccc12 | 61.6% |
| O=c1ssc(Cl)c1-c1ccccc1 | 97.3% |
| O=C(CN1CCOCC1)Nc1ccc2ncnc(Nc3ccc(Oc4cccc(C(F)(F)F)c4)c(Cl)c3)c2c1 | -7.54% (active) |
| CCN1C(=O)N(CC)C2Nn3c(s/c(=C4\C(=O)Nc5ccccc54)c3=O)=NC21 (stereo not drawn) | 5.05% (active) |
| O=C(/C=C(O)/C=C/c1cccc2[nH]ccc12)/C=C/c1cccc2[nH]ccc12 | 67.8% |
| COc1ccc(-c2ccc(O)c(C(=O)/C=C/c3cc(OC)c(OC)c(OC)c3)c2)cc1 | 85.2% |
| CCCCCCCCCCCCCC[n+]1ccc(C)cc1 | -29.9% (active) |
| C=C(C)[C@@H]1CC[C@]2(COCCC#N)CC[C@]3(C)[C@H](CC[C@@H]4[C@@](C)(CCCNCCC#N)[C@H](C(=C)C)CC[C@]43C)[C@@H]12 | 16.3% [100 µM] |
| CN(CCCCCCCCNc1ccnc2ccccc12)Cc1ccc(-c2ccc(-c3ccc(C#N)cc3)s2)cc1 | -50.4% (active) |
| Cc1ccc(/C=C(/C#N)n2nnc3ncccc32)cc1 | 24.4% |
